Molecular target: Voltage-gated potassium channel subunit beta-2 (Rattus norvegicus) (UniProt P62483)
Test: KvBeta enzyme negative modulators, primary screen, biochemical, NADPH fluorescence (AID 622);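 also: slope of raw intensity against log time taken from 70 to 1610 s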
Settings: recombinant KvBeta, 4-cyanobenzaldehyde reduction, at 10 µM, active compounds read high

Chain of Voltage-gated potassium channel subunit beta-2 (Rattus norvegicus) (P62483 whole entry, looked up): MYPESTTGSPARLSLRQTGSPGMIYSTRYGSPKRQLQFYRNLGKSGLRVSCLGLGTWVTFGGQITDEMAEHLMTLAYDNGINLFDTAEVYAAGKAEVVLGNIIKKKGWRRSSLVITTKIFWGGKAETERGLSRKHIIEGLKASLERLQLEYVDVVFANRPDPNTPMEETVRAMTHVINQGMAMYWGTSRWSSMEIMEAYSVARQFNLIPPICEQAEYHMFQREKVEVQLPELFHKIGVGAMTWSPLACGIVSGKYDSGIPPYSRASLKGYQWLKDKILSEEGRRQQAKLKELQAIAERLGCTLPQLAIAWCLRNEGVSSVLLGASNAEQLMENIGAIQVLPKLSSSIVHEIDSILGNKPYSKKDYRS

Fluorescence slope, inactive:
Cn1c(=O)c2c(-c3ccccc3)n(CCCN3CCOCC3)cc2n(C)c1=O -0.574, CCc1ccc(Nc2cc(=O)n(C3CCCCC3)c(=O)[nH]2)cc1 -0.579, CCC(C(=O)N1CCc2cc(OC)c(OC)cc2C1)c1ccccc1 (stereo not drawn) -0.478, COc1ccccc1N(CC(=O)NCc1ccccn1)S(C)(=O)=O -0.422, Cc1cc2cc(CCNC(=O)CC(C)C)c(=O)[nH]c2cc1C -0.595, CC1(C)CC(=O)C=C(Nc2ccc(OCC(F)(F)C(F)F)cc2)C1 -0.324, Cn1nc(C(=O)N2CCOCC2)c2ccccc2c1=O -0.43, S=c1[nH]ncn1-c1ccccn1 -0.41, Cc1ccccc1N1C(N)=NC(N)=NC1(C)C -0.584, O=C(Cn1nnc(-c2ccc(CN3CCOCC3)cc2)n1)NC1CCCCC1 -0.584, CCCCC(=O)Nc1ccc(NC(=O)C2CC2)nc1 -0.474, CCOC(=O)c1ccc(NC(=O)Cn2cc3c(n2)CCC(C)C3)cc1 (stereo not drawn) -0.485, Cn1c(SCC(=O)N2CCN(c3cccc(Cl)c3)CC2)nnc1-c1ccncc1 -0.373, Cn1c(=O)c(=O)n(C)c2cc(S(=O)(=O)N3CCN(c4cccc(C(F)(F)F)c4)CC3)ccc21 -0.354, c1ccc(N2CCN(Cc3ccnc4ccccc34)CC2)cc1 -0.477, CCCCn1c(SCC(=O)N2CC(=O)Nc3ccccc32)nnc1-c1ccoc1C -0.534, CC(Sc1nc(-c2ccccc2)cc(C(F)(F)F)n1)C(=O)N1CCC(C(N)=O)CC1 (stereo not drawn) -0.455, CCOc1ccc(N2CC(C(=O)Nc3cccc(C)c3C)CC2=O)cc1 (stereo not drawn) -0.608, CCC(=O)Nc1ccc(NC(=O)c2cccc(OC)c2)nc1 -0.465, CCOC(=O)Cc1nnc2c(Nc3ccccc3F)nc3nonc3n12 -0.582, Cc1cccc(N2CCN(C(=O)C3CCCN(S(=O)(=O)c4c(C)noc4C)C3)CC2)c1C (stereo not drawn) -0.571, COc1ccc(N2CCN(Cc3nc(-c4ccc(Cl)cc4Cl)no3)CC2)cc1 -0.421, Cc1cc(C(F)(F)F)nn1Cc1ccc(C(=O)NCc2ccco2)o1 -0.568, C/C=C/c1ccc(OCCn2cncn2)c(OC)c1 -0.519, Cc1cnc(C(=O)Nc2nnc(C(C)C)s2)cn1 -0.5, Cc1nc2scc(-c3cccs3)c2c(=O)n1-n1cccc1 -0.333, COc1ccc(-c2nc(CSCC(=O)N3CCN(c4cccc(C)c4)C(C)C3)c(C)o2)cc1OC (stereo not drawn) -0.429, O=C(OCC(=O)c1ccccc1Br)c1ccccn1 -0.536, CCCN(Cc1cc2ccc(C)cc2[nH]c1=O)C(=O)c1cccnc1 -0.46, CCOC(=O)C(CC)Sc1nc2c(c(=O)[nH]c(=O)n2C)n1C/C=C(/C)Cl (stereo not drawn) -0.601, Cc1cc(C)n(C2=NS(=O)(=O)c3ccccc32)n1 -0.576, Cc1nnc(SCc2ccccc2F)n1NCc1cccs1 -0.47, Cc1nc2ccc(Br)cn2c1NC(C)(C)C -0.531, Cc1cc(NCCN2CCCCC2)n2c(nc3ccccc32)c1C#N -0.526, CC(NS(=O)(=O)c1ccc(F)cc1)C(c1cccs1)N1CCN(C)CC1 (stereo not drawn) -0.38, COC(=O)Cn1c(CN2CCN(c3ccccc3F)CC2)nc2c1c(=O)n(C)c(=O)n2C -0.555, COc1ccc(CCNC(=O)c2cnc3scc(C)n3c2=O)cc1OC -0.411, CCn1c(SCc2cccc(C(F)(F)F)c2)nnc1-c1ccco1 -0.414, COc1ccc(-n2c(SCC(=O)N3CCCCC3C)nnc2-c2cccnc2)cc1 (stereo not drawn) -0.337

Molecular target: Voltage-gated potassium channel subunit beta-2 (Rattus norvegicus) (UniProt P62483)
Test: KvBeta positive modulators, primary screen, biochemical, NADPH fluorescence (AID 623;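 active = NADPH fluorescence slope more negative than the mean of all samples by about 3 SD, 99.7% confidence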;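 also: fluorescence intensity change per second fitted from 20 to 320 s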)
Settings: Recombinant KvBeta, NADPH fluorescence decrease slope, 10 min; at 10 µM; active compounds read low

NADPH fluorescence slope, inactive:
Cn1c(=O)c2c(-c3ccccc3)n(CCCN3CCOCC3)cc2n(C)c1=O -2.7e-08, CCc1ccc(Nc2cc(=O)n(C3CCCCC3)c(=O)[nH]2)cc1 -2.4e-05, CCC(C(=O)N1CCc2cc(OC)c(OC)cc2C1)c1ccccc1 (stereo not drawn) 5.9e-06, COc1ccccc1N(CC(=O)NCc1ccccn1)S(C)(=O)=O -4.6e-05, Cc1cc2cc(CCNC(=O)CC(C)C)c(=O)[nH]c2cc1C -2.7e-05, CC1(C)CC(=O)C=C(Nc2ccc(OCC(F)(F)C(F)F)cc2)C1 -1.5e-05, Cn1nc(C(=O)N2CCOCC2)c2ccccc2c1=O -3.1e-05, S=c1[nH]ncn1-c1ccccn1 -3.7e-05, Cc1ccccc1N1C(N)=NC(N)=NC1(C)C -1.3e-05, O=C(Cn1nnc(-c2ccc(CN3CCOCC3)cc2)n1)NC1CCCCC1 -4.1e-05, CCCCC(=O)Nc1ccc(NC(=O)C2CC2)nc1 -6e-05, CCOC(=O)c1ccc(NC(=O)Cn2cc3c(n2)CCC(C)C3)cc1 (stereo not drawn) 2.3e-05, Cn1c(SCC(=O)N2CCN(c3cccc(Cl)c3)CC2)nnc1-c1ccncc1 2.3e-06, Cn1c(=O)c(=O)n(C)c2cc(S(=O)(=O)N3CCN(c4cccc(C(F)(F)F)c4)CC3)ccc21 1.2e-05, c1ccc(N2CCN(Cc3ccnc4ccccc34)CC2)cc1 -3.9e-05, CCCCn1c(SCC(=O)N2CC(=O)Nc3ccccc32)nnc1-c1ccoc1C -3.6e-05, CC(Sc1nc(-c2ccccc2)cc(C(F)(F)F)n1)C(=O)N1CCC(C(N)=O)CC1 (stereo not drawn) -8.9e-05, CCOc1ccc(N2CC(C(=O)Nc3cccc(C)c3C)CC2=O)cc1 (stereo not drawn) -1.8e-05, CCC(=O)Nc1ccc(NC(=O)c2cccc(OC)c2)nc1 1.2e-05, CCOC(=O)Cc1nnc2c(Nc3ccccc3F)nc3nonc3n12 -7e-06, Cc1cccc(N2CCN(C(=O)C3CCCN(S(=O)(=O)c4c(C)noc4C)C3)CC2)c1C (stereo not drawn) -2.7e-05, COc1ccc(N2CCN(Cc3nc(-c4ccc(Cl)cc4Cl)no3)CC2)cc1 -7.7e-05, Cc1cc(C(F)(F)F)nn1Cc1ccc(C(=O)NCc2ccco2)o1 -2.7e-05, C/C=C/c1ccc(OCCn2cncn2)c(OC)c1 3.6e-05, Cc1cnc(C(=O)Nc2nnc(C(C)C)s2)cn1 -3.3e-05, Cc1nc2scc(-c3cccs3)c2c(=O)n1-n1cccc1 1.9e-05, COc1ccc(-c2nc(CSCC(=O)N3CCN(c4cccc(C)c4)C(C)C3)c(C)o2)cc1OC (stereo not drawn) -5.4e-05, O=C(OCC(=O)c1ccccc1Br)c1ccccn1 -4.2e-05, CCCN(Cc1cc2ccc(C)cc2[nH]c1=O)C(=O)c1cccnc1 1.6e-05, CCOC(=O)C(CC)Sc1nc2c(c(=O)[nH]c(=O)n2C)n1C/C=C(/C)Cl (stereo not drawn) -6.7e-05, Cc1cc(C)n(C2=NS(=O)(=O)c3ccccc32)n1 -1.6e-05, Cc1nnc(SCc2ccccc2F)n1NCc1cccs1 -4.7e-05, Cc1nc2ccc(Br)cn2c1NC(C)(C)C -2.1e-05, Cc1cc(NCCN2CCCCC2)n2c(nc3ccccc32)c1C#N -4.4e-05, CC(NS(=O)(=O)c1ccc(F)cc1)C(c1cccs1)N1CCN(C)CC1 (stereo not drawn) -5.1e-05, COC(=O)Cn1c(CN2CCN(c3ccccc3F)CC2)nc2c1c(=O)n(C)c(=O)n2C -3.8e-05, COc1ccc(CCNC(=O)c2cnc3scc(C)n3c2=O)cc1OC -6.2e-05, CCn1c(SCc2cccc(C(F)(F)F)c2)nnc1-c1ccco1 -3.6e-05, COc1ccc(-n2c(SCC(=O)N3CCCCC3C)nnc2-c2cccnc2)cc1 (stereo not drawn) -5.2e-05

Source: PubChem BioAssay
